Records with an inconclusive call do not appear. The source made the active and inactive calls. Calls come from the whole dose curve; as a rule, active = well fitted curve in the direction sought with a large enough effect in the repeat runs; inconclusive = weak or mixed curves; inactive = no such curve, though single readings can be large; an effect the other way counts as inactive or inconclusive.
Columns and labels:
[1] = qHTS RealTime-Glo MT Cell Viability Assay in HepG2 cells - 24 hour (AID 1224867); note: nearly all actives have a fitted effect of over 50% in size
Outline: (§1)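 Compound treatment began 5 h after plating HepG2 cells (600/well) with NanoLuc luciferase and prosubstrate. Plates stayed at 37 C for 40 h; luminescence was captured at six time points, 0 h through 40 h.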

[2] = qHTS RealTime-Glo MT Cell Viability Assay in HEK293 cells - 32 hour (AID 1224868); note: top concentration of the series differs between compounds; nearly all actives have a fitted effect of over 50% in size
Outline: (§2)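 Quantitative high-throughput screen of the Tox21 10K library in HEK293: cells and RealTime-Glo reagents plated together, compound added at 5 h, luminescence monitored through 40 h at 37 C.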

[3] = A CellTox Green Cytotoxicity Assay to monitor cytotoxicity in HEK293 cells - 0 hour (AID 1224869); note: nearly all actives have a fitted effect of over 50% in size
Outline: (§3)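 HEK293 cells premixed with CellTox Green dye were seeded at 600 cells/well and left 5 h at 37 C/5% CO2 before pin transfer of 23 nL compound in DMSO. Fluorescence from dye bound to dead-cell DNA was read during 40 h treatment.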

[4] = qHTS RealTime-Glo MT Cell Viability Assay in HepG2 cells - 40 hour (AID 1224870); note: nearly all actives have a fitted effect of over 50% in size
Outline: (§4)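 HepG2 cells mixed with RealTime-Glo MT reagents (NanoLuc plus cell-permeant prosubstrate) were seeded at 600 cells/well, incubated 5 h at 37 C/5% CO2, then pinned with compounds in DMSO; nonlytic luminescence tracked viability during 40 h treatment.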

[5] = A CellTox Green Cytotoxicity Assay to monitor cytotoxicity in HEK293 cells - 40 hour (AID 1224871); note: nearly all actives have a fitted effect of over 45% in size
Outline: as §3

[6] = qHTS RealTime-Glo MT Cell Viability Assay in HEK293 cells - 16 hour (AID 1224872)
Outline: as §2

[7] = qHTS RealTime-Glo MT Cell Viability Assay in HepG2 cells - 8 hour (AID 1224873); note: nearly all actives have a fitted effect of over 55% in size
Outline: as §4

[8] = qHTS RealTime-Glo MT Cell Viability Assay in HEK293 cells - 40 hour (AID 1224874); settings: RealTime-Glo luminescence, active compounds read low; note: nearly all actives have a fitted effect of over 50% in size
Outline: (§5)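 HEK293 cells mixed with RealTime-Glo reagents (NanoLuc plus cell-permeant prosubstrate) at 600 cells/well, preincubated 5 h at 37 C/5% CO2, then given 23 nL compound in DMSO. Nonlytic luminescence from viable cells was read at 0, 8, 16, 24, 32 and 40 h.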

[9] = qHTS RealTime-Glo MT Cell Viability Assay in HepG2 cells - 32 hour (AID 1224877); note: nearly all actives have a fitted effect of over 55% in size
Outline: as §1

[10] = A CellTox Green Cytotoxicity Assay to monitor cytotoxicity in HepG2 cells - 24 hour (AID 1224878); note: nearly all actives have a fitted effect of over 45% in size
Outline: (§6)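 HepG2 cells were seeded together with the CellTox Green dye at 600 cells/well, left 5 h at 37 C/5% CO2, then given compounds in DMSO. Fluorescence from dye bound to dead-cell DNA was read repeatedly over 40 h of treatment at 37 C.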

[11] = A CellTox Green Cytotoxicity Assay to monitor cytotoxicity in HepG2 cells - 40 hour (AID 1224879); note: nearly all actives have a fitted effect of over 40% in size
Outline: as §6

[12] = qHTS RealTime-Glo MT Cell Viability Assay in HEK293 cells - 0 hour (AID 1224880); note: top concentration of the series differs between compounds; nearly all actives have a fitted effect of over 45% in size
Outline: as §5

[13] = A CellTox Green Cytotoxicity Assay to monitor cytotoxicity in HEK293 cells - 32 hour (AID 1224881); note: nearly all actives have a fitted effect of over 40% in size
Outline: as §3

[14] = A CellTox Green Cytotoxicity Assay to monitor cytotoxicity in HepG2 cells - 0 hour (AID 1224882); note: nearly all actives have a fitted effect of over 35% in size
Outline: as §6

[15] = A CellTox Green Cytotoxicity Assay to monitor cytotoxicity in HepG2 cells - 32 hour (AID 1224883); note: nearly all actives have a fitted effect of over 50% in size
Outline: as §6

[16] = A CellTox Green Cytotoxicity Assay to monitor cytotoxicity in HEK293 cells - 8 hour (AID 1224884); note: nearly all actives have a fitted effect of over 35% in size
Outline: as §3

[17] = qHTS RealTime-Glo MT Cell Viability Assay in HepG2 cells - 16 hour (AID 1224885); note: nearly all actives have a fitted effect of over 50% in size
Outline: as §1

[18] = qHTS RealTime-Glo MT Cell Viability Assay in HEK293 cells - 24 hour (AID 1224886)
Outline: as §2

[19] = A CellTox Green Cytotoxicity Assay to monitor cytotoxicity in HEK293 cells - 24 hour (AID 1224875); note: series mostly up to about 77 µM; nearly all actives have a fitted effect of over 45% in size
Outline: as §3

[20] = A CellTox Green Cytotoxicity Assay to monitor cytotoxicity in HepG2 cells - 16 hour (AID 1224876); note: nearly all actives have a fitted effect of over 45% in size
Outline: as §6
% is set by controls: 0 for no effect and ±100 for the full control effect.

C/C(=N\O)c1ccc(OCC(=O)N2CCCCC2)cc1
inactive: outcome [1] | outcome [2] | outcome [3] | outcome [4] | Potency [5] | outcome [6] | outcome [7] | max response [8] -11.7% | outcome [9] | Potency [10] | Potency [11] | Potency [12] | Potency [13] | Potency [14] | Potency [15] | Potency [16] | outcome [17] | outcome [18]

CCOC(=O)CC
inactive: outcome [1] | outcome [2] | outcome [3] | outcome [4] | Potency [5] | outcome [7] | max response [8] 19% | Potency [19] | Potency [20] | outcome [9] | Potency [10] | Potency [11] | Potency [12] | Potency [13] | Potency [14] | Potency [15] | Potency [16] | outcome [17] | outcome [18]

COCc1nnc(-c2ccc[n+]([O-])c2)n1-c1c(Cl)c(Cl)cc2[nH]c(=O)c(=O)[nH]c12
inactive: outcome [1] | outcome [2] | outcome [3] | outcome [4] | Potency [5] | outcome [6] | outcome [7] | max response [8] -6.51% | outcome [9] | Potency [10] | Potency [11] | Potency [12] | Potency [13] | Potency [14] | Potency [15] | Potency [16] | outcome [17] | outcome [18]

CN(C)CCc1c[nH]c2ccc(CS(=O)(=O)N3CCCC3)cc12
inactive: outcome [1] | outcome [2] | outcome [3] | outcome [4] | Potency [5] | outcome [7] | max response [8] 7.03% | Potency [19] | Potency [20] | outcome [9] | Potency [10] | Potency [11] | Potency [12] | Potency [14] | Potency [15] | Potency [16] | outcome [17] | outcome [18]

CCCCCCC(O)CO (stereo not drawn)
inactive: outcome [1] | outcome [2] | outcome [3] | outcome [4] | Potency [5] | outcome [6] | outcome [7] | max response [8] 1.68% | Potency [20] | outcome [9] | Potency [10] | Potency [12] | Potency [13] | Potency [14] | Potency [15] | Potency [16] | outcome [17] | outcome [18]

Cc1cc(C)c(C)c(C)c1
inactive: outcome [1] | outcome [2] | outcome [3] | outcome [4] | Potency [5] | outcome [6] | outcome [7] | max response [8] -10% | Potency [20] | outcome [9] | Potency [10] | Potency [11] | Potency [12] | Potency [14] | Potency [15] | Potency [16] | outcome [17] | outcome [18]

CCCCN=C(N)N=C(N)N
inactive: outcome [1] | outcome [2] | outcome [3] | outcome [4] | Potency [5] | outcome [6] | outcome [7] | max response [8] -14.6% | outcome [9] | Potency [10] | Potency [12] | Potency [13] | Potency [14] | Potency [15] | Potency [16] | outcome [17] | outcome [18]

C/C(Cl)=C/CCl
inactive: outcome [1] | outcome [2] | outcome [3] | outcome [4] | Potency [5] | outcome [6] | outcome [7] | max response [8] 16% | Potency [20] | outcome [9] | Potency [11] | Potency [12] | Potency [13] | Potency [14] | Potency [15] | Potency [16] | outcome [17] | outcome [18]

Nc1nc(Cl)cc(Cl)n1
inactive: outcome [1] | outcome [2] | outcome [3] | outcome [4] | Potency [5] | outcome [7] | max response [8] 16.9% | Potency [19] | Potency [20] | outcome [9] | Potency [10] | Potency [12] | Potency [14] | Potency [15] | Potency [16] | outcome [17] | outcome [18]

C[C@@H]1CCC[C@H](C)N1CCCC(O)(c1ccccc1)c1ccccn1 (stereo partly drawn)
inactive: outcome [1] | outcome [2] | outcome [3] | outcome [4] | Potency [5] | outcome [7] | max response [8] 4.53% | Potency [19] | Potency [20] | outcome [9] | Potency [10] | Potency [11] | Potency [12] | Potency [13] | Potency [14] | Potency [15] | Potency [16] | outcome [17] | outcome [18]

NC(=O)CC[C@@H](N)C(=O)O
inactive: outcome [1] | outcome [2] | outcome [3] | outcome [4] | Potency [5] | outcome [6] | outcome [7] | max response [8] 8.04% | outcome [9] | Potency [10] | Potency [11] | Potency [12] | Potency [13] | Potency [14] | Potency [15] | Potency [16] | outcome [17] | outcome [18]

C=CCON/C(CCC)=C1\C(=O)CC(C)(C)C(C(=O)OC)=C1O
inactive: outcome [1] | outcome [2] | outcome [3] | outcome [4] | Potency [5] | outcome [6] | outcome [7] | max response [8] 3.04% | Potency [19] | outcome [9] | Potency [12] | Potency [13] | Potency [14] | Potency [16] | outcome [17] | outcome [18]

O=C1CC2(CCCC2)CC(=O)N1CCNCC1COc2ccccc2O1 (stereo not drawn)
inactive: outcome [1] | outcome [2] | outcome [3] | outcome [4] | Potency [5] | outcome [6] | outcome [7] | max response [8] -2.45% | Potency [19] | outcome [9] | Potency [13] | Potency [14] | Potency [15] | Potency [16] | outcome [17] | outcome [18]

CCCCCCCOC(C)=O
inactive: outcome [1] | outcome [2] | outcome [3] | outcome [4] | Potency [5] | outcome [7] | max response [8] -2.34% | Potency [19] | Potency [20] | outcome [9] | Potency [10] | Potency [11] | Potency [12] | Potency [13] | Potency [14] | Potency [15] | outcome [17] | outcome [18]

— PubChem BioAssay (Tox21)
